PubChem BioAssay
Entries with a potency or affinity are not part of this list. Activity calls are given as the source filed them.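 How the source made its calls, unless noted: active means primary screen inhibitor hit that blocks the TRPC4 channel at some tested dose, yielding a dose curve; inactive means the rest.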

These compounds were tested against Short transient receptor potential channel 4 (Mus musculus) (UniProt Q9QUQ5) (assay: TRPC4 positive allosteric modulators, dose response, cell-based, HEK293 TRPC4/mu-opioid, Fluo-4 calcium, EC20 DAMGO (AID 434941;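 active means earlier screen potentiator hit that boosts the TRPC4 ion channel at some dose, with a dose response; inactive means no potentiation, no dose response, or not a prior hit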;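 further: calcium entry triggered by an EC20 dose of DAMGO at the co-expressed mu-opioid receptor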)). Settings: HEK293 TRPC4/mu-opioid cells, Fluo-4 calcium fluorescence; series mostly up to 20 µM.
Sequence of Short transient receptor potential channel 4 (Mus musculus) (Q9QUQ5 whole entry, looked up): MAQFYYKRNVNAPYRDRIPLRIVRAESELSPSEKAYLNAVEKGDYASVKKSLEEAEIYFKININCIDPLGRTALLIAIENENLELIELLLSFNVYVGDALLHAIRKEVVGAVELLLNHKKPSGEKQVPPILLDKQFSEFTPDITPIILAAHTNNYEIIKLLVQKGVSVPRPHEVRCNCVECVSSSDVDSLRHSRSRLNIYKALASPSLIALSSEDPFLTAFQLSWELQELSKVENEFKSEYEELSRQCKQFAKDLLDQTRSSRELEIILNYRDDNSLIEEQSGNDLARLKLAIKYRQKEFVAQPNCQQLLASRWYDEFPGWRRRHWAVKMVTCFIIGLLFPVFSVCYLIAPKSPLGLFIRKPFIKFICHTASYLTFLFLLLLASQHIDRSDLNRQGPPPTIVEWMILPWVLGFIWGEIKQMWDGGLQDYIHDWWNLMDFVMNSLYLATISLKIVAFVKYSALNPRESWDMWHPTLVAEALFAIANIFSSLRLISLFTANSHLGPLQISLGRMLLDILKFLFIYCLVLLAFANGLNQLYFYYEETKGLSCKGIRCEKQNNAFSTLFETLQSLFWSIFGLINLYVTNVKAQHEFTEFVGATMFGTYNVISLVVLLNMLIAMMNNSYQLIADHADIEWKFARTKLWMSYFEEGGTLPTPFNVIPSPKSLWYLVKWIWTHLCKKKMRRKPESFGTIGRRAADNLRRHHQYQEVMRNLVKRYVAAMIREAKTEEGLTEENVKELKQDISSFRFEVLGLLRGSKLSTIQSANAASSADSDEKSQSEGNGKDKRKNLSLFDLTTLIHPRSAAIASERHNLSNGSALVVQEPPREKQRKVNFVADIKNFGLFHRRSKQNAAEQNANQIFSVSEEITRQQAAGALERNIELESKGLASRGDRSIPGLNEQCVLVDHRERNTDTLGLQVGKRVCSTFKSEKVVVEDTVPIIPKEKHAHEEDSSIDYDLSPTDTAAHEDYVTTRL

outcome, inactive:
CN(C)C(CNC(=O)NC1CCCCC1)c1cccnc1 (configuration not stated)
O=C1S/C(=C\c2ccc(N3CCOCC3)o2)C(=O)N1Cc1c(F)cccc1Cl
COCCCn1c(N)c(-c2nc3ccccc3n2C)c2nc3ccccc3nc21

These compounds were tested against Short transient receptor potential channel 4 (Mus musculus) (UniProt Q9QUQ5) (assay: mouse TRPC4 channel inhibitors, dose response, cell-based, HEK293 TRPC4/mu-opioid, Fluo-4 calcium (AID 434942)). Settings: HEK293 TRPC4/mu-opioid cells, DAMGO-evoked Fluo-4 calcium ratio; series mostly up to 20 µM.

outcome, inactive:
COc1ccc(C(CNC(=O)COc2ccccc2OC)N(C)C)cc1OC (configuration not stated)
COc1ccc(C(CNC(=O)CCOc2ccccc2)N(C)C)cc1 (configuration not stated)
CN(C)C(CNc1ccc(C(F)(F)F)cn1)c1ccccc1 (configuration not stated)
Fc1ccc(-n2cc(CNCCc3cccnc3)c(-c3ccccc3Cl)n2)cc1
CCOC(=O)c1ccc(NC(=O)NCCc2cnc[nH]2)cc1
CN1CCN(C(=O)c2cccn(Cc3c(Cl)cccc3Cl)c2=O)CC1
Cc1sc2ncnc(NCC(c3ccccc3)N(C)C)c2c1C (configuration not stated)
O=C(O)C1C2C=CC(C2)C1C(=O)N1CCN(C/C=C/c2ccccc2)CC1 (configuration not stated)
CCCCN(CC)CCNC(=O)c1cc2c(-c3ccc(Cl)cc3)nn(C)c2s1
O=C(Nc1ccncc1)c1ccc(Cl)c(S(=O)(=O)N2CCc3ccccc32)c1
CC(=O)OCC[N+](C)(C)C
COc1ccc(CCN(C)C(=O)C2CCCN(C3CCN(Cc4ccccc4)CC3)C2)cc1OC (configuration not stated)
Cc1cc(C)cc(NC(=S)N2CCN(c3ncc(C(F)(F)F)cc3Cl)CC2)c1
COc1ccc(C(CNC(=O)Cc2ccc(-c3ccccc3)cc2)N(C)C)cc1 (configuration not stated)
O=c1c(Cc2ccccc2)c(O)ccn1CCc1cnc[nH]1
COc1ccc(C(=O)NNC(=S)NC(=O)c2cccs2)cc1
CCC(=O)NC(C)C(c1cccs1)N1CCN(c2ccccc2)CC1 (configuration not stated)
NCCCNC(=O)c1cc2ccccc2[nH]1
Cn1c2ccccc2c(=O)c2c(=O)n(C3CCCCC3)c(-c3ccco3)nc21
COc1ccc(-n2c3c(cc(C(=O)NNc4ccccc4)c2=O)C(=O)CC(C)(C)C3)cc1
O=C(c1sc2ccccc2c1Cl)N(Cc1ccccc1)C1CCS(=O)(=O)C1 (configuration not stated)
CN(C)C(CNC(=S)Nc1ccc(Cl)cc1)c1cccnc1 (configuration not stated)
O=C1/C(=C\c2cc([N+](=O)[O-])ccc2O)SC(=S)N1Cc1ccc(Cl)cc1
Cc1ccc(C(=O)NNC(=S)NC(=O)COc2ccccc2)cc1
CCCCCc1c(O)nc(SCCN(C)C)[nH]c1=O
CC1CC(C)CN(CCCNS(=O)(=O)c2cc(Br)cc3c2N(C(=O)C2CC2)CC3)C1 (configuration not stated)
CN1C2C=C(N(CCc3ccccc3)C(=O)c3ccc(Cl)cc3)CC1CC2 (configuration not stated)
Cc1ccccc1C(=O)NNC(=S)NC(=O)COc1ccccc1
CCOC(=O)C1(CC2CCCCO2)CCN(Cc2cc(F)ccc2-n2cccn2)CC1 (configuration not stated)
Cc1ccc(NC(=O)CCN2CCC(Cc3ccccc3)CC2)cc1
CCCn1ncc(CN2CCC(n3nccc3NC(=O)CCc3ccccc3)CC2)c1C
Cc1sc2ncnc(NCC(c3ccco3)N(C)C)c2c1C (configuration not stated)
CCCN(CCC)CCNC(=O)CCC(=O)Nc1ccc2nc(N3CCOCC3)cc(C)c2c1
CCN1CCN(c2c(Cl)cccc2NC(=O)c2ccc([N+](=O)[O-])cc2)CC1
CN1CCN(c2ccc(NC(=O)c3ccc(-c4cccc([N+](=O)[O-])c4)o3)cc2)CC1
OCCC1CN(Cc2ccccc2-c2ccco2)CCN1Cc1ccccc1 (configuration not stated)
CN(C)C(CNC(=O)NC1CCCCC1)c1cccnc1 (configuration not stated)
O=C1S/C(=C\c2ccc(N3CCOCC3)o2)C(=O)N1Cc1c(F)cccc1Cl
COCCCn1c(N)c(-c2nc3ccccc3n2C)c2nc3ccccc3nc21
